# Laboratory results published in PubChem BioAssay AID686978 (National Center for Advancing Translational Sciences (NCATS), 2013).
# Out of some 420,000 compounds screened, about 64,000 (15%) were called active. Another 27% or so got no clear call; they are omitted. Not all results are given here. Unmarked numbers belong to inactive results. Calls come from the whole dose curve; as a rule, active = well fitted inhibition curve with a large enough effect; inconclusive = small, poorly fitted or top-dose-only effect; inactive = flat fitted curve, though single readings scatter. Square brackets hold non-standard residues; d marks the D form. Peptide text beside a SMILES is read from it. * marks the point of attachment. ξ: configuration not given here. Cbz = O=C(OCc1ccccc1)*; ξL = CC(C)CC(N)C(=O)O; ξP = O=C(O)C1CCCN1
# Test: qHTS for Inhibitors of human tyrosyl-DNA phosphodiesterase 1 (TDP1): qHTS in cells in absence of CPT; note: nearly all actives have a fitted effect of over 55% in size
# Details: DT40 Tdp1-/- hTDP1 cells, no CPT, ATP luminescence, 48 h; activity change, negative = growth inhibition: at 46.2 µM (top of the series)
# Outline: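 A cellular qHTS used chicken DT40 cells lacking endogenous Tdp1 but carrying stably transfected human TDP1. Compounds were applied without camptothecin, and cell growth kinetics were judged by ATP-dependent luminescence after ≥48 hr.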
# % is set by controls: 0 for no effect and ±100 for the full control effect; potency is the fitted concentration of half-maximal effect.
Compound,"activity change, negative = growth inhibition",Potency
[O-][n+]1c2c(nn1-c1ccc(Cl)c(Cl)c1)-c1nonc1CC2,-14.7%,
Cc1csc(NC(=O)CSc2nc(=O)n(CCCN(C)C)c3c2CCC3)n1,,inactive
O=C(Nc1ccccc1Cl)/C(Cl)=C(\Cl)S(=O)c1ccccc1 (stereo not given),,0.206 µM (active)
N#CC1=C(N)N(c2ccccc2)C2=C(C(=O)CCC2)C1c1ccccc1 (stereo not given),-9.89%,
C#CCOCCOCCOCCNc1nc(N2CCN(C(=O)[C@H](Cc3ccc(O)cc3)n3cc(C(N)CC(C)C)nn3)CC2)nc(N2CCN(C(=O)[C@H](CCC(=O)O)n3cc(C(N)[C@H](C)CC)nn3)CC2)n1 (stereo not given in full),-3.33%,
CCc1nnc(NC(=O)C2CCN(C(=O)c3ccccc3C)CC2)s1,6.29%,
CN(C(=O)CN1CCN(c2cc(-c3ccc(OCc4ccccc4)cc3)ncn2)CC1)c1ccccc1,,18.4 µM (active)
Cc1cc(-c2ccc(C)c(S(=O)(=O)Nc3ccc(S(N)(=O)=O)cc3)c2)on1,1.72%,
O=C(COC(=O)c1cc(=O)[nH]c2ccccc12)NCc1cccc(Cl)c1,-0.601%,
O=C(NCCc1ccc(Cl)cc1)C1CCCN1C(=O)NCc1ccccc1 (stereo not given),-2.47%,
CCOC(=O)N1CCC(NC(=O)C(C)n2c3ccccc3c3cnn(C)c(=O)c32)CC1 (stereo not given),-19%,
COC(=O)c1cccc([N+](=O)[O-])c1CS(=O)(=O)c1ccc(C)cc1,0.149%,
Nc1nnc(SCC(=O)NC2CCCc3ccccc32)s1 (stereo not given),15.3%,
Cc1cccnc1C(NC(=O)C1CCN(Cc2ccc(Cl)c(Cl)c2)CC1)c1ccc(Cl)cc1 (stereo not given),,4.61 µM (active)
COc1ccc(C2CC(c3cccs3)Nc3nnnn32)cc1 (stereo not given),-13.6%,
COc1ccc(/C=C2/C(=O)OCc3cc(OC)c(OC)cc32)c(OC)c1,,29.1 µM (active)
O=C(c1c(F)cccc1Cl)N1CCN(c2ccccn2)CC1,-13.2%,
CN(c1ccccc1)S(=O)(=O)c1cc(C(=O)OCC(=O)N2CCN(C(=O)c3ccco3)CC2)ccc1Cl,,23.1 µM (active)
COc1ccccc1C(=O)NC(=O)COC(=O)C1CC1,-0.675%,
CCC(=O)Nc1ccc(-c2ccc(N3CCCCC3)nn2)cc1,-24.9%,
Cc1ccc(C)c(NC(=O)C(c2ccccc2)N2CCN(CC(=O)NC3CC3)CC2)c1 (stereo not given),1.95%,
O=C(N[C@@H]1C/C=C\C[C@@H](CC(=O)N(CCO)Cc2ccccc2)C(=O)N[C@H](Cc2ccccc2)COC1=O)OCC1c2ccccc2-c2ccccc21,,4.61 µM (active)
CC(C)CC(NC(=O)C1CCCN1C(=O)[C@@H](C)NC(=O)OCc1ccccc1)C(=O)NCC(N)=O (stereo not given in full) (Cbz-[dA][ξP][ξL]G-NH2),6.22%,
CCOC(=O)c1cnc2[nH]c3ccccc3n2c1=O,-6.89%,
CC(C)N1C[C@@H](NCc2ccccc2O)C[C@H]1C(=O)N1CCN(c2cccc(C(F)(F)F)c2)CC1,,18.4 µM (active)

Compound,"activity change, negative = growth inhibition",Potency
CO/N=C/CC(=O)c1ccc(OC)cc1,-8.75%,
COc1ccc(S(=O)(=O)Nc2ccccc2C(=O)N2CCCC2)cc1C,-15.9%,
Cc1ccc(S(=O)(=O)N2C[C@H]3C(=O)C[C@@H](c4cccc5ccccc45)N(S(=O)(=O)c4ccc(C)cc4)[C@H]3C[C@H]2c2ccc(Cl)cc2)cc1,,inactive
Cc1cc(NC(=O)CSC2=NS(=O)(=O)c3cc(Cl)ccc3N2)no1,11.7%,
CCOCCOCCC(C(=O)O)P(=O)(c1ccccc1)c1ccccc1 (stereo not given),9.02%,
CC(C)c1nccn1S(=O)(=O)c1cc([N+](=O)[O-])ccc1Cl,-15%,
S=c1c2[nH]cnc2ncn1CCSc1ncnc2nc[nH]c12,-24.7%,
C=CCn1c(SCC(=O)NC)nnc1C12CC3CC(CC(C3)C1)C2,-17.5%,
Cc1cc(C)c(C#N)c(SCC(=O)N(CC(C)C)C2CCS(=O)(=O)C2)n1 (stereo not given),10.4%,
CCc1ccc(-n2nc(C)c3c(C)cc(=O)n(CC(=O)Nc4ccc(F)cc4C)c32)cc1,-3.03%,
COc1ccc(C(C#N)N2N=C(C)CC2(C)C)cc1 (stereo not given),-4.56%,
O=Cc1c(NCCc2cccc(F)c2)c2ccccc2[nH]c1=O,-6.03%,
COCCN1C(=O)N[C@@H](c2ccccc2)C(C(=O)OC)=C1C,-8.68%,
CCOc1ccc(CCNC(=O)Cn2nc(CC)n3c(cc4sc(CC)cc43)c2=O)cc1OCC,-19.3%,
Cc1ccccc1CCN(CC(=O)NC1CCCCC1)C(=O)c1csnn1,-27.2%,
CCOC(=O)c1c(NC(=O)CNC2CCCc3ccccc32)sc(C(N)=O)c1C (stereo not given),,16.4 µM (active)
CCOc1ccc(-n2c(O)c(/C=N/Nc3nc(C)cc(C)n3)c3ccccc3c2=O)cc1,,3.26 µM (active)
O=C1NN(c2ccccc2)C(=O)/C1=C/c1ccc(-c2cccc(C(=O)O)c2)o1,4.78%,
O=C(O)Cc1ccc(NC(=O)c2cccs2)cc1,-24.9%,
CCCCn1c(N)c(N(CC)C(=O)c2ccc(N(C)S(=O)(=O)c3ccc(C)cc3)cc2)c(=O)[nH]c1=O,-0.183%,
Cc1c(C(=O)NCCN2C(=O)S/C(=C\c3cccs3)C2=O)cccc1[N+](=O)[O-],-0.412%,
COc1ccc(-c2cc(=O)oc3cc(OCC(=O)N(C)C4CCS(=O)(=O)C4)ccc23)cc1 (stereo not given),-0.332%,
CN(Cc1c(F)cccc1Cl)C(=O)COC(=O)Cn1cnc2ccccc2c1=O,3.31%,
COC(=O)c1ccc(CSc2nnc(NC(C)C)s2)cc1,-17.7%,
CN(Cc1cn(Cc2ccc(C(F)(F)F)cc2)nn1)C1CN(Cc2cn(Cc3ccc(C(F)(F)F)cc3)nn2)S(=O)(=O)C1 (stereo not given),,4.61 µM (active)
